According to article PMC5540273 (PLoS ONE, 2017):
Several values for one entry are separate records, joined by “and”; a condition that tells them apart may be missing. Equal values may be shown once. Read-outs that look alike come from different tables or passages of the source.

Key:
MST2 = test system: T1, MST2; details: n = 1
T1 construct: gene STK3

MST3 = test system: T2, MST3; details: concentration: 1 μM, replicates: in singlicate; n = 1
T2 construct: gene STK24

MST4 = details: n = 1
MTOR = details: n = 1
MUSK = details: n = 1
MYLK2 = details: n = 1
MYLK4 = details: n = 1
MYLK = details: n = 1
MYO3A = details: n = 1
MYO3B = details: n = 1
[1] = concentration: 1 μM, replicates: in singlicate
[2] = concentration: 1 μM,replicates: in singlicate, 1 µM
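Note: KINOMEscan kinase panel screen.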

| Structure (SMILES) | %Inh (MST2; [1]) | %Inh (MST3) | %Inh (MST4; [1]) | %Inh (MTOR; [1]) | %Inh (MUSK; [1]) | %Inh (MYLK2; [1]) | %Inh (MYLK4; [1]) | %Inh (MYLK; [1]) | %Inh (MYO3A; [1]) | %Inh (MYO3B; [1]) | %Inh (MST2; [2]) | %Inh (MST4; [2]) | %Inh (MTOR; [2]) | %Inh (MUSK; [2]) | %Inh (MYLK2; [2]) | %Inh (MYLK4; [2]) | %Inh (MYLK; [2]) | %Inh (MYO3A; [2]) | %Inh (MYO3B; [2]) |
| --- | --- | --- | --- | --- | --- | --- | --- | --- | --- | --- | --- | --- | --- | --- | --- | --- | --- | --- | --- |
| COc1cc2ncnc(Nc3ccc4nc(-c5ccccc5)[nH]c4c3)c2cc1OC.Cl [GW282450] | 0% | 0% | 0% | 16% | 10% | 0% | 8% | 29% | 21% | 0% |  |  |  |  |  |  |  |  |  |
| Cc1cc(N2Cc3ccccc3C2)nc(Nc2ccc(S(=O)(=O)N3CCOCC3)cc2)n1.Cl [GSK1669917] | 0% | 0% | 0% | 9% | 0% | 0% | 0% | 12% | 0% | 0% |  |  |  |  |  |  |  |  |  |
| Cc1cccc(-c2nc(Nc3ccc4[nH]ncc4c3)c3ccccc3n2)n1 [GW857175] | 0% | 10% | 27% | 0% | 0% | 7% | 32% | 32% | 0% | 0% |  |  |  |  |  |  |  |  |  |
| CC1=C(C(=O)Nc2cc3cn[nH]c3cc2F)C(c2ccc(C(F)(F)F)cc2)CC(=O)N1 (stereo not drawn) [GSK429286] | 0% | 0% | 0% | 13% | 6% | 0% | 0% | 13% | 0% | 0% |  |  |  |  |  |  |  |  |  |
| CS(=O)(=O)c1ccc(-c2c(-c3ncn[nH]3)sc(N3CCOCC3)c2C#N)cc1 | 13% | 100% | 0% | 74% | 2% | 12% | 29% | 9% | 4% | 4% |  |  |  |  |  |  |  |  |  |
| O=S(=O)(c1ccc(-c2ccnc3[nH]ccc23)cc1)N1CCCC1 [GSK846226] | 4% | 14% | 0% | 12% | 0% | 3% | 62% | 22% | 10% | 0% |  |  |  |  |  |  |  |  |  |
| COc1ccccc1-c1ccc2c(NC(=O)C3CC3)n[nH]c2n1 [SB-711239] | 0% | 0% | 0% | 30% | 0% | 23% | 0% | 12% | 0% | 0% |  |  |  |  |  |  |  |  |  |
| Nc1ncnc2[nH]c(-c3ccccc3)nc12 [AH5015] | 0% | 0% | 1% | 9% | 18% | 0% | 30% | 7% | 8% | 0% |  |  |  |  |  |  |  |  |  |
| Cc1cccc(-c2cc(Nc3ccncc3)c3ccccc3n2)n1 [GSK223675] | 6% | 5% | 0% | 7% | 1% | 0% | 0% | 15% | 17% | 0% |  |  |  |  |  |  |  |  |  |
| CSc1nn2c(=O)cc(N3CCOCC3)nc2n1Cc1cccc(C(F)(F)F)c1C [GSK2363608] |  | 0% |  |  |  |  |  |  |  |  | 9% and 1% | 90.3% and 0% | 13% and 28% | 12% and 4% | 19% and 0% | 17% and 0% | 6% and 0% | 21% and 0% | 0% and 14% |
| Cc1ccc(C(=O)Nc2ccc(Nc3ccnc4cc(-c5ccccn5)ccc34)cc2O)cc1.Cl [GW440146] | 0% | 0% | 0% | 17% | 14% | 6% | 0% | 5% | 11% | 0% |  |  |  |  |  |  |  |  |  |
| O=C(Nc1ccc2c(c1)OCO2)NC1CCN(c2ccnc(Nc3ccc(F)cc3)n2)C1 (stereo not drawn) [GSK1379724] | 0% | 0% | 0% | 5% | 2% | 1% | 0% | 0% | 24% | 0% |  |  |  |  |  |  |  |  |  |
| Cc1ccc(NC(=O)Nc2cccc(Cl)c2)cc1-c1ccc(C(=O)Nc2ccncc2)cc1 [GSK1398468] | 0% | 0% | 0% | 9% | 5% | 9% | 13% | 8% | 100% | 0% |  |  |  |  |  |  |  |  |  |
| Cc1cccc(-c2nc(C)cc(Nc3ccncc3)n2)n1 [GSK257997] | 0% | 0% | 0% | 13% | 0% | 16% | 9% | 5% | 6% | 0% |  |  |  |  |  |  |  |  |  |
| Cc1ccc(-c2cc(-c3c[nH]nc3-c3ccccn3)ccn2)cc1 [GW684088] | 3% | 25% | 0% | 22% | 0% | 39% | 13% | 18% | 46% | 5% |  |  |  |  |  |  |  |  |  |
| CC(=O)Nc1nc2cnc(Nc3cc(NC(=O)c4cccc(CCC#N)c4)ccc3C)nc2s1 | 27% | 3% | 0% | 0% | 0% | 0% | 6% | 27% | 13% | 0% |  |  |  |  |  |  |  |  |  |
| Fc1cc(Cl)ccc1Nc1ccnc2cc(-c3ccc(CN4CCCCC4)o3)ccc12 [GW560116] | 0% | 15% | 0% | 0% | 0% | 27% | 5% | 11% | 31% | 0% |  |  |  |  |  |  |  |  |  |
| Cn1ccc2ncnc(Oc3ccc(NC(=O)Nc4ccccc4)cc3)c21 | 0% | 0% | 0% | 16% | 14% | 2% | 0% | 3% | 5% | 28% |  |  |  |  |  |  |  |  |  |
